Assay outcomes from PubChem BioAssay.
ALDH1A1 block: qHTS Assay for Inhibitors of Aldehyde Dehydrogenase 1 (ALDH1A1) | hit rate 7.3% among 220,000 | Potency, µM (highest dose often 75.3 µM), usual class: inhibitors | Purified ALDH1A1, NADH fluorescence, propionaldehyde substrate | Aldehyde dehydrogenase 1A1 (Homo sapiens), P00352 | AID 1030, 2008; active means well fitted inhibition curve with a large enough effect, not every such curve was filed as active; inconclusive means small, poorly fitted or top-dose-only effect, or another doubt; inactive means no such curve, though single readings can be large or run the other way
PNC assembly inh: High Content Assay for Compounds that inhibit the Assembly of the Perinucleolar Compartment | hit rate 3.1% among 140,000 | PC3M PTB-GFP, PNC prevalence imaging, 16 h; hits give low values | activity change (PNC), negative = inhibition, % at 10 µM;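 active means readout at or below -70, meaning at least 70% loss of cells showing the perinucleolar compartment, a nuclear body marking cancer cells; inconclusive means readout between -30 and a set limit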
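Read-out is percentage of cells bearing a perinucleolar compartment, from automated 20x imaging of fixed, Hoechst-stained PC3M PTB-GFP cells. Cells were seeded 4 h, then exposed 16 h to compound (23 nl of library stock) in duplicate plates.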
ALOX12 inhib: qHTS Assay for Inhibitors of 12-hLO (12-human lipoxygenase); purified 12-hLO, xylenol orange hydroperoxide absorbance; Potency, µM (top dose mostly 57.1 µM), actives largely listed as inhibitors; hit rate 0.12% among 150,000; further: nearly all actives have a fitted effect of over 55% in size
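150 nM 12hLO, 25 mM Hepes pH 7.0 + 0.01% Triton X-100; cpd preinc 15 min RT; 40 uM arachidonic acid, 30 min RT; Fe-XO 30 min; A573/A405 ratio as read-out.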
HPGD inh: qHTS Assay for Inhibitors of HPGD (15-Hydroxyprostaglandin Dehydrogenase); 15-hydroxyprostaglandin dehydrogenase [NAD(+)] (Homo sapiens), P15428; purified HPGD, NADH fluorescence kinetic, PGE2 substrate; Potency, µM, usual class: inhibitors; hit rate 4.3% among 150,000; active means well fitted inhibition curve with a large enough effect, not every such curve was filed as active; inconclusive means small, poorly fitted or top-dose-only effect, or another doubt; inactive means no such curve, though single readings can be large or run the other way
Target sequence (P15428 whole entry, looked up): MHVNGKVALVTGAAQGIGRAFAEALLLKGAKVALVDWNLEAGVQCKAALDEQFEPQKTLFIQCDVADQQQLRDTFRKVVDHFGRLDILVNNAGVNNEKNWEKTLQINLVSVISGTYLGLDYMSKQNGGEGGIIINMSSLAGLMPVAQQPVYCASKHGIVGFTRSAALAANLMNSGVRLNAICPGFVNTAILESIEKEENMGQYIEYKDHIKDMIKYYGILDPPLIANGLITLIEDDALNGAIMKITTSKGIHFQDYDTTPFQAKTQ
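NADH formation kinetics: reaction with 30 uM PGE2 and 1 mM NAD+ (final), 20 nM enzyme, Tris-HCl pH 8 with Tween 20, after 15 min compound preincubation at room temperature. Fluorescence change, last versus first of five reads.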
IMPase inh: qHTS Assay for Identifying the Cell-Membrane Permeable IMPase Inhibitors | CHO-M1 cells, IP1 accumulation, HTRF TR-FRET ratio | Inositol monophosphatase 1 (Rattus norvegicus), P97697 | inhibition (IP1 accumulation), % at 46.1 µM | 120,000 tested, under 10 active; active means well fitted curve in the direction sought with a large enough effect in the signal ratio, not every such curve was filed as active; inconclusive means small, poorly fitted or top-dose-only effect, or a change in a side signal; inactive means no such curve, though single readings can be large or run the other way; the % refers to the signal ratio;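 further: cells stimulated with carbachol in lithium chloride buffer; higher means more IMPase inhibition seen as more IP1 and lower FRET ratio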
Target sequence (P97697 whole entry, looked up): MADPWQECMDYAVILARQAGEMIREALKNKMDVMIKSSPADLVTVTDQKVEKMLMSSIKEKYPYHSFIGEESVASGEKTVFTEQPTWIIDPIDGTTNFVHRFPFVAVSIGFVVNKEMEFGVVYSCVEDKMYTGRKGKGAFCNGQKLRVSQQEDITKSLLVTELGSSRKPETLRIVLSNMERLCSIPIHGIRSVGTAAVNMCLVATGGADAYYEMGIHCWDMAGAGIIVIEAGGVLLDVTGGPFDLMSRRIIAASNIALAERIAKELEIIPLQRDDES
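Seeded CHO-M1 cells were dosed with compound at up to 46 uM, stimulated with carbachol for 30 min, then lysed in IP-One detection reagents. Higher IP1 lowers the TR-FRET signal.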
IMPase Li inh: qHTS Assay for Identifying the Cell-Membrane Permeable IMPase Inhibitors: Potentiation with Lithium. hit rate 0.35% among 210,000. AID 1457, 2008. Potency, µM (titrated, usually from 59.4 µM), most hits filed as inhibitors. CHO-M1 cells, IP1 TR-FRET (IP-One), carbachol + lithium;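 further: IP1 builds up when IMPase is blocked and the TR-FRET signal falls; nearly all actives have a fitted effect of over 50% in size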
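Steps: plate 2000 CHO-M1 cells per well and culture 16–30 h; add compound and lithium; incubate 30 min, 37C; add d2-IP1 tracer and Eu cryptate anti-IP1 antibody in lysis buffer; read after 10 min at room temperature.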
Numbers stand for hits; i = inactive; ? = inconclusive; nt = no result given; ! = a repeat was not active; [ ] = remark or other dose. Only some compounds are listed: those with a hit (about 11% of all), similar ones and a draw of the others. Unless noted, the call rests on the fitted dose curve; in most records, active means well fitted curve in the direction sought with a large enough effect; inconclusive means small, poorly fitted or top-dose-only effect, or another doubt; inactive means no such curve, though single readings can be large; an effect the other way counts as inactive or inconclusive.

SMILES | ALDH1A1 block | PNC assembly inh | ALOX12 inhib | HPGD inh | IMPase inh | IMPase Li inh
Cc1cc2c(cc1C)NC(c1c(C)n(C)n(-c3ccccc3)c1=O)C1=C(CC(C)(C)CC1=O)N2 (stereo not given) | 22µM | i | i | i | i | i
CC(=O)N1CCN(c2ccc(NC(=O)c3ccccc3Br)cc2Cl)CC1 | ? | ? | i | 15.8µM | i | i
CN1/C(=C\C(=O)c2cccnc2)C(C)(C)c2ccccc21 | i | i | i | i | i | i
CC(C)(C)NCC(O)COc1nsnc1N1CCOCC1 (stereo not given) | i | nt | nt | i | nt | i
Cc1cc(Br)ccc1NC(=O)c1cn(C2CCCC2)c(=O)c2c1c1ccccc1n2C | nt | nt | nt | nt | i | nt
Clc1cccc(COn2c(-c3ccc(Cl)cc3Cl)nc3ncccc32)c1 | i | i | i | i | i | i
CCCn1c(-c2ccc(F)cc2)nc2c(N3CCCN(Cc4ccccc4)CC3)nc(C)nc21 | ? | nt | i | ? | nt | i
CSc1ccc(C(=S)N2CCN(Cc3ccccc3)CC2)cc1 | 2.24µM | i | i | ? | i | i
O=C(CSc1nnnn1-c1ccccc1F)NNC(=O)c1ccco1 | 14.1µM | nt | nt | nt | nt | i
O=C(c1ccncc1)N1CCC2(CC1)CN(C(c1ccccc1)c1ccccc1)C2 | i | nt | i | i | nt | i
CCCCC/C=C\C/C=C\CCCCCCCC(=O)O | 17.8µM! | nt | i | 8.91µM! | nt | i
CC(C)Oc1ccc(C2c3c(oc4ccccc4c3=O)C(=O)N2CCCN2CCOCC2)cc1 (stereo not given) | 8.91µM | i | i | i | i | i
O=C1C2CC=CCC2C(=O)N1Cc1ccccc1 (stereo not given) | ? | ? | i | i | i | i
COc1ccc(N2C(=O)[C@@H]3[C@H](C2=O)[C@H](C(=O)c2ccc(OC(C)=O)cc2)N2N=CC=C[C@@H]32)cc1 | ? | i | i | i | nt | i
COc1ccccc1-c1nnc(SCC(=O)Nc2ccc(Cl)cc2Cl)o1 | i | i | i | i | i | i
O=C(NCC1CCCO1)C(c1ccc(F)cc1)N(C(=O)Cn1nnc(-c2ccc(F)cc2)n1)c1cccc(O)c1 (stereo not given) | i | nt | nt | nt | nt | i
Cc1ccc2nc(Nc3ccc(Br)cc3)nc(-c3ccccc3)c2c1 | nt | nt | nt | nt | i | nt
O=C(Cn1c(=O)oc2cc(S(=O)(=O)N3CCCC3)ccc21)N1CCc2ccccc2C1 | 11.2µM | i | i | i | i | i
CO[C@@H]1COC(=O)[C@H](COCc2ccccc2)NC(=O)C/C=C\[C@@H](C)[C@H](OC)COC(=O)[C@@H](C)NC(=O)C/C=C\[C@H]1C | i[13.5 µM] | nt | nt | nt | nt | nt
COc1ccc(-c2nc(-c3ccccc3)[nH]c(=O)c2C#N)cc1 | i | i | i | 20µM | i | i
COC(=O)c1ccc(Oc2c(C)oc3c(CN4CCN(C)CC4)c(O)ccc3c2=O)cc1 | ? | i | i | ? | i | 12.6µM
O=C(CNc1cccc([N+](=O)[O-])c1)N/N=C/c1ccc([N+](=O)[O-])o1 | 2µM | nt | nt | nt | nt | i
CC(=O)OCCCNc1cc(SCc2ccco2)c2nonc2c1[N+](=O)[O-] | 7.94µM | i | i | 7.94µM | i | i
COc1ccc(C(C)=O)cc1CN(C)C | 8.91µM | i | i | i | i | i
CN(C)Cc1nc(-c2cn(C)c3ccccc23)no1 | ? | nt | nt | nt | nt | i
CCn1c(N)c(C(N)=O)sc1=S | 8.9µM | i | i | ? | i | i
COc1ccc(N=C2C(=O)Nc3c(C)cccc32)cc1 | 14.1µM | i | i | i | i | i
CSc1ccc2c(c1)N(CCC1CCCCN1C)c1ccccc1S2 (stereo not given) | i | -115 | i | i | nt | i
Cc1cccc(OCCC(=O)Nc2ccc(S(=O)(=O)N3CCCC3)cc2)c1 | ? | i | i | i | i | i
O=C(CSc1cnc2ccccc2n1)c1ccc(F)cc1 | 25.1µM | i | i | i | nt | i
